Screening data deposited in PubChem by National Center for Advancing Translational Sciences (NCATS).
3T3 cytotox = cytotoxic compounds in NIH 3T3 cells. NIH 3T3 viability, CellTiter-Glo ATP luminescence, 48-72 h. Potency, µM (titrated, usually from 96.7 µM), actives largely listed as inhibitors. actives 4.3% (n = 94,000); note: nearly all actives have a fitted effect of over 55% in size
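Luminescent ATP readout (CellTiter-Glo, 10 min RT) after 48 or 72 hr compound exposure of NIH 3T3 cells seeded at 400 cells/well in 1536-well format; quantitative HTS.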
FLuc inh = blocks purified firefly luciferase enzyme activity; Potency, µM (doses to about 115 µM), usual class: inhibitors; purified P. pyralis luciferase, luminescence, biochemical; AID 1347043; P08659; actives 2.5% (n = 76,000); note: nearly all actives have a fitted effect of over 65% in size
Target sequence (P08659 whole entry, looked up): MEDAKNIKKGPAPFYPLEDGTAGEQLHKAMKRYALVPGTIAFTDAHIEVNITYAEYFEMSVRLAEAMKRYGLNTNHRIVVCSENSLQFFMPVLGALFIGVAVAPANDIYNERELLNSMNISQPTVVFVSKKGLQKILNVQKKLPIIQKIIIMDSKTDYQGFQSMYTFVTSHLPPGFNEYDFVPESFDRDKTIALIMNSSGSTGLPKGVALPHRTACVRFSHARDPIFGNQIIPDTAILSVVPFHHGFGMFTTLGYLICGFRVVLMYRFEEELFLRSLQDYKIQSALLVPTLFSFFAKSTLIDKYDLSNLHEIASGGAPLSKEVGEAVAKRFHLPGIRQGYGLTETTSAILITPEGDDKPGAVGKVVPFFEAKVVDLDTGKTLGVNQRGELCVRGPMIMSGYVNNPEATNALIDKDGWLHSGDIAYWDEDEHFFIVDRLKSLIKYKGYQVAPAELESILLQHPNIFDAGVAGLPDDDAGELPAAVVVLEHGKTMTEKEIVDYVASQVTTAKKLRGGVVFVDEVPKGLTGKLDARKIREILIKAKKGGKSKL
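Purified 10nM P. pyralis luciferase with 10uM D-luciferin and 10uM ATP in 50mM Tris acetate pH 7.5, 10mM Mg acetate, 0.01% Tween-20, 0.05% BSA. qHTS titration; luminescence read by CCD imager.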
NPR1 antag = human Npr1 receptor antagonism | P16066 | HEK293 hNpr1 GloSensor cGMP, ANP-stimulated luminescence | Potency, µM (highest dose often 46.3 µM), usual class: inhibitors | actives 1.6% (n = 76,000) | AID 1347048; calls by dose curve; note: nearly all actives have a fitted effect of over 60% in size
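HEK293 cells stably expressing human Npr1 and cGMP GloSensor pGS-40F, loaded 2 h with 2% GloSensor reagent, given compound 30 min at room temperature. Luminescence read before and 20 min after 0.1 nM hNppA.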
HEK293 tox = kills HEK 293 cells; HEK 293 viability, ATP luminescence (CellTiter-Glo), 48-72 h; Potency, µM (top dose mostly 115 µM), hits mostly inhibitors; actives 6.6% (n = 94,000); note: nearly all actives have a fitted effect of over 60% in size
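HEK 293 cells seeded at 250 cells/well were exposed to compound for 48 or 72 hr at 37 degree Celsius. Viability taken as ATP content by CellTiter-Glo luminescence.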
Of the large screens only hits and unclear results are named; the others gave an inactive call; ! = a repeat was not active. Rows were chosen to be rich in hits. Some 11% of all compounds tested hit in one or more screens of this group. Unless noted, calls come from the whole dose curve; as a rule, active = well fitted curve in the direction sought with a large enough effect; inconclusive = small, poorly fitted or top-dose-only effect, or another doubt; inactive = no such curve, though single readings can be large; an effect the other way counts as inactive or inconclusive.

CC[C@H]1CN(S(=O)(=O)c2c(C)noc2C)CC[C@H]1CC(=O)NCc1ccc(F)cc1	HEK293 tox inconclusive
CCCCOc1ccc(C(=O)N2CCC[C@H]2c2nc(-c3ccc(OC)c(OC)c3)no2)cc1	3T3 cytotox inconclusive, HEK293 tox inconclusive
COc1cc(O)ccc1CN1CCCC(COc2ccccc2C(=O)N2CCOCC2)C1 (stereo unspecified)	none
O=C(NCc1ccccc1Cl)C1CCCN(Cc2cccc(-c3ccc(F)cc3F)c2)C1 (stereo unspecified)	3T3 cytotox inconclusive, HEK293 tox 45µM (no result: FLuc inh, NPR1 antag)
O=C(C1CCCN(Cc2cccc(-c3ccsc3)c2)C1)N1CCC(Cc2ccccc2)CC1 (stereo unspecified)	3T3 cytotox inconclusive, HEK293 tox 39.8µM (no result: FLuc inh, NPR1 antag)
C[C@@H]1C(=O)O[C@H]2[C@H]1CC[C@@]1(C)Cc3sc(NC(=O)COc4ccccc4)nc3[C@@H](C)[C@H]21	HEK293 tox inconclusive
C[S+](=O)([O-])N1CCCN(c2ccnc3ccnn23)CC1	none (no result: FLuc inh, NPR1 antag)
N#Cc1cccc(CN2CCCC(c3nc4ccc(F)cc4c(=O)[nH]3)C2)c1 (stereo unspecified)	3T3 cytotox inconclusive, HEK293 tox 44.7µM!
O=C(Nc1ccccc1)c1cnc2n1CCN(Cc1ccc3[nH]ccc3c1)CC2	3T3 cytotox 89µM, HEK293 tox 100µM
Cc1ccc(OCc2nc(C3CN(C(=O)c4cc(C)nn4C)C3)no2)cc1	FLuc inh 40µM, NPR1 antag inconclusive, HEK293 tox 45µM
COc1cccc(Nc2ncc(-c3ccccc3OC)c3c2OCC3)c1	3T3 cytotox inconclusive, HEK293 tox inconclusive
CC1=C[C@@H](CNC(=O)CCC(=O)O)[C@H](C(C)C)C[C@H]1Cc1nc2c(C)cccc2[nH]1	HEK293 tox inconclusive
CNC(=O)[C@@H]1CN(Cc2ccc(C#N)cc2)C[C@H]1COC	none
COc1ccc(CN2CCCCCNC(=O)CC2c2ccccc2)cc1Cc1c(C)noc1C (stereo unspecified)	3T3 cytotox 35µM, HEK293 tox inconclusive
CCc1nc2c(c(-c3ccc(Cl)cc3)n1)CN(Cc1ccc(C(F)(F)F)cc1)CC2	3T3 cytotox inconclusive, HEK293 tox 89.1µM
COc1ccc(Nc2ccnc(N3CCCC(C(=O)NCc4cccs4)C3)n2)cc1 (stereo unspecified)	3T3 cytotox 35µM, HEK293 tox 35µM (no result: FLuc inh, NPR1 antag)
O=c1n(CCCN2CCN([S+](=O)([O-])c3cccs3)CC2)nc2n1CCCC2	none (no result: FLuc inh, NPR1 antag)
COc1cccc(-c2ccc(C(=O)NCCNC(=O)Cc3cccc(Cl)c3)cc2)c1	HEK293 tox inconclusive (no result: FLuc inh, NPR1 antag)
CC(C)NC[C@H]1Cn2c(-c3cccc(Cl)c3)cnc2CO1	none
NCC(=O)N1CCCC(N2CCN(c3cccc(C(F)(F)F)c3)CC2)C1 (stereo unspecified)	3T3 cytotox inconclusive
COc1ccc(NC(=O)N[C@H]2C[C@@H](c3nc(-c4ccc(F)cc4)no3)N(C)C2)cc1	3T3 cytotox inconclusive
O=C1[C@@H]2C[C@@H](CN2Cc2ccc(F)c(F)c2)Oc2ccccc2N1Cc1ccccn1	3T3 cytotox inconclusive, HEK293 tox inconclusive
C#Cc1cccc(C(=O)N2CCC(Cc3ccc(Cl)cc3)(C(=O)OCC)CC2)c1	3T3 cytotox 20µM, HEK293 tox inconclusive
Cn1c(CN2CCN(CCN3CCOCC3)CC2)nnc1C1CC(N)C1 (stereo unspecified)	none
Cc1cccc(-c2nocc2CCC(=O)NC(C)c2ccc(F)cc2)c1 (stereo unspecified)	3T3 cytotox inconclusive, HEK293 tox inconclusive
CC(C)CCN1CCC2(C1)C(=NC1CCCC1)NC(=O)N2c1cccnc1 (stereo unspecified)	3T3 cytotox 32µM (no result: FLuc inh, NPR1 antag)
O=C(NC1CCCCCC1)c1ccc2oc(-c3ccncc3)nc2c1	HEK293 tox 35µM (no result: FLuc inh, NPR1 antag)
Cc1noc(C)c1Cn1cc2c3c(cccc31)[C@H](CC(C)C)N[C@H](C(=O)NCc1ccco1)C2	3T3 cytotox 20µM, HEK293 tox inconclusive
COc1ccccc1-c1cnc(NC(=O)c2cccnc2)c2c1CCO2	3T3 cytotox inconclusive
CN1CCN(C(=O)c2ccc3nc(-c4ccncc4)oc3c2)CC1	HEK293 tox inconclusive (no result: FLuc inh, NPR1 antag)
CCS(=O)(=O)N1CCOc2ccc(CN3CCc4ccccc4C3)cc2C1	HEK293 tox inconclusive
CCOCCCNC(=O)C1CCN(Cc2ccccc2-c2ccccc2F)CC1	HEK293 tox inconclusive (no result: FLuc inh, NPR1 antag)
CSc1ccc(NC(=O)Nc2cccc(-c3ccc(N4CCOCC4)nn3)c2)cc1	3T3 cytotox inconclusive, FLuc inh 0.56µM, NPR1 antag 11µM, HEK293 tox inconclusive
O=C(c1ccc(F)cc1)N1CCC(c2nn(-c3ccccn3)c(=O)[nH]2)CC1	none (no result: FLuc inh, NPR1 antag)
CNC(=O)c1cc(C)nc2onc(C3CCN([S+](=O)([O-])c4ccccc4)C3)c12 (stereo unspecified)	none (no result: FLuc inh, NPR1 antag)
COc1ccc(NC(=O)c2nc(C(O)c3ccccc3)oc2C)cn1 (stereo unspecified)	HEK293 tox inconclusive
Cc1csc(NC(=O)c2nc(C(O)c3ccccc3)oc2C)n1 (stereo unspecified)	3T3 cytotox 79µM, NPR1 antag inconclusive, HEK293 tox inconclusive
COc1cccc(-c2cc3c(=O)n(CCNC(=O)Cc4cccs4)ccn3n2)c1	FLuc inh 15.8µM, HEK293 tox inconclusive
O=C(NCc1ccccn1)C1CCN(C(=O)c2ncn3c2COC(c2ccc(F)cc2)C3)CC1 (stereo unspecified)	FLuc inh 35µM
O=C(NCC(F)(F)F)[C@@H]1CCCN1c1nccc(Nc2ccccc2Cl)n1	HEK293 tox inconclusive (no result: FLuc inh, NPR1 antag)
Clc1ccc(-c2cnc([C@@H]3COCCN3C3CCCCC3)[nH]2)s1	3T3 cytotox 79µM, HEK293 tox 79µM
COc1ccc(CN2CCNc3cc(-c4ccnc(C)c4)ncc3C2)cc1O	3T3 cytotox inconclusive, FLuc inh inconclusive, HEK293 tox inconclusive
Cc1cccc(NC(=O)c2cc3c(N4CCSCC4)nc(C)cn3n2)c1	3T3 cytotox inconclusive, HEK293 tox 39.8µM
Cc1ccc(C2Cn3cnc(C(=O)N4CCC(C(=O)NCc5cc(F)ccc5F)CC4)c3CO2)cc1 (stereo unspecified)	FLuc inh 40µM
O=C(c1ccccc1)N1Cc2[nH]cnc2C[C@H]1c1nc(-c2ccncc2)no1	none
COc1ccccc1CN1CCNc2cc(-c3ccnc(C)c3)ncc2C1	3T3 cytotox inconclusive, FLuc inh 71µM, HEK293 tox 89µM
O=C(O)[C@]12CCCN[C@@H]1CCN(Cc1cnc(-c3ccccn3)nc1)C2	none
O=C(c1cccc(Cl)c1)N1CCC2(CC1)Cc1ccccc1NC2=O	3T3 cytotox inconclusive, HEK293 tox inconclusive
O=C(Nc1ccc2ncnc(N3CCCCC3)c2c1)c1ccc(F)c(F)c1	3T3 cytotox inconclusive, HEK293 tox 44.7µM
Cc1ncccc1C(=O)N1CCC(Oc2cnc3c(ccn3-c3cncnc3)c2)CC1	3T3 cytotox 71µM
C=CCNC(=O)Nc1nc2c(s1)C[C@]1(C)CC[C@@H]3[C@H](OC(=O)[C@H]3C)[C@H]1[C@@H]2C	FLuc inh 15.8µM, HEK293 tox inconclusive
